According to PubChem BioAssay AID1259418 (Broad Institute, 2018):
Among all 3,400 compounds or so, about 840 (25%) were called active. Not shown: some 11% with an inconclusive outcome. Only a sample is shown. Entries with a potency or affinity are not part of this list. Unmarked numbers belong to inactive results.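 How the source made its calls: active means fitted half-maximal concentration of signal decrease at or below twice the sample's top tested concentration; inconclusive means flat curve between -70 and -30 percent, or poor fit; inactive means flat within 30 percent, signal rise, or potency above limit.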

assay: T. gondii growth inhibition with IFN-gamma, dose response, cell-based, ME49Luc, HeLa, luciferase, 72 h (AID 1259418); details: T. gondii ME49Luc in IFN-y HeLa, hits give low values, -100% = high-dose IFN-γ control wells; at 19.5 µM unless noted

| Compound | max activity |
| --- | --- |
| Cc1ccc2c(c1C)-n1cccc1C1(CCN(C(=O)c3ccccc3Cl)CC1)N2 | -6.73% [at 0.35 µM] |
| O=C(c1ccccc1Cl)N1CCC2(CC1)Nc1ccc(Cl)cc1-n1cccc12 | 6.15% [at 1.35 µM] |
| CCOc1ccc(C(=O)N2CCC3(CC2)Nc2ccc(Cl)cc2-n2cccc23)cc1 | 11.3% [at 0.68 µM] |
| Cc1ccccc1C(=O)N1CCC2(CC1)Nc1ccc(C)c(C)c1-n1cccc12 | -10.8% [at 5 µM] |
| CCOc1ccccc1C(=O)N1CCC2(CC1)Nc1cc(OC)ccc1-n1cccc12 | 12% [at 2.6 µM] |
| Cc1ccccc1C(=O)N1CCC2(CC1)Nc1ccc(Cl)cc1-n1cccc12 | -3.44% |
| Cc1ccc(-c2coc(-c3ccc(NC(=O)NCc4ccc(F)cc4)cc3)n2)c(C)c1 | -6.17% [at 0.16 µM] |
| CN(Cc1ccccn1)C(=O)C1=NOC2(CCN(S(=O)(=O)c3ccc(F)cc3)C2)C1 (stereo not drawn) | 35.3% |
| COc1ccc(-c2nc3c(s2)CN(C(=O)Nc2ccc(C)cc2Cl)CC3)cc1OC | -9.18% [at 0.35 µM] |
| COc1ccccc1-c1nc(Cn2nnc(-c3nc(-c4cccc(Cl)c4)no3)c2C)c(C)o1 | 8.57% [at 0.35 µM] |
| NC(=O)C1(N2CCCCC2)CCN(c2ncc(NC(=O)c3ccc(F)cc3)cc2C(=O)O)CC1 | -7.63% [at 10 µM] |
| Cc1ccc(C)c(-c2coc(-c3ccc(NC(=O)Nc4ccc5c(c4)OCCO5)cc3)n2)c1 | 196% [at 5 µM] |
| CCc1nc(OCC(=O)Nc2ccc(OC)cc2OC)c2ccccc2n1 | -16.2% [at 0.35 µM] |
| CCOC(=O)CSC1=Nc2ccccc2C2=NC(CC(=O)NCc3ccccc3)C(=O)N12 (stereo not drawn) | -17% [at 0.16 µM] |
| CCOc1ccccc1-c1noc(-c2nnn(Cc3nc(-c4cccc(C)c4)oc3C)c2C)n1 | -4.72% [at 5 µM] |
| N#C[C@@H]1[C@H](c2ccc(C#Cc3cccc(F)c3)cc2)[C@H](CO)N1C(=O)C1CCOCC1 | 26.4% [at 10 µM] |
| N#C[C@H]1[C@H](c2ccc(C#Cc3cccc(F)c3)cc2)[C@@H](CO)N1C(=O)C1CCOCC1 | 33.1% |
| COc1cccc(-c2nc3c(s2)CN(C(=O)NC2CCCCC2)CC3)c1 | -6.7% |
| Cc1ccc(-c2noc(-c3nnn(Cc4nc(-c5cccc(C)c5)oc4C)c3C)n2)cc1 | 7.12% [at 0.68 µM] |
| Cc1cccc(-c2nc(Cn3nnc(-c4nc(-c5ccccc5)no4)c3C)c(C)o2)c1 | 4.79% [at 0.68 µM] |
| CCOc1ccccc1-c1noc(-c2nnn(Cc3nc(-c4ccc(C)cc4)oc3C)c2C)n1 | -5.47% [at 1.35 µM] |
| COc1ccc(-c2nc(Cn3nnc(-c4nc(-c5ccccc5OC)no4)c3C)c(C)o2)cc1 | -5.44% [at 1.35 µM] |
| COc1ccc(-c2nc(Cn3nnc(-c4nc(-c5ccc(C)cc5)no4)c3C)c(C)o2)cc1 | 4.22% [at 0.16 µM] |
| Cc1ccc(-c2noc(-c3nnn(Cc4nc(-c5ccc(C)cc5)oc4C)c3C)n2)cc1 | 8.64% |
| COc1ccc(-c2nc(Cn3nnc(-c4nc(-c5cccs5)no4)c3C)c(C)o2)cc1 | 7.54% [at 0.16 µM] |

| Compound | max activity |
| --- | --- |
| COc1ccc(-c2nc(Cn3nnc(-c4nc(-c5cc(OC)cc(OC)c5)no4)c3C)c(C)o2)cc1 | 4.11% [at 0.35 µM] |
| CN(C)C(=O)c1ccc2nnc3ncn(Cc4ccccc4)c3c2c1 | -17.6% [at 10 µM] |
| COc1ccc(CCNc2nc(SCc3ccc(Cl)cc3)nc3ccccc23)cc1OC | 9.35% [at 1.35 µM] |
| COc1nc2c(c(C)nn2-c2ccccc2)c(C)c1CCC(=O)NCCc1c[nH]c2ccccc12 | 7.44% |
| O=C(Nc1c(C(=O)N2CCCC2)[nH]c2ccccc12)c1ccc(Cl)cc1 | 30.4% [at 10 µM] |
| O=C(CCC1N=C2c3ccccc3N=C(SCc3cc(=O)n4ccccc4n3)N2C1=O)NCc1ccco1 (stereo not drawn) | 26.1% [at 1.35 µM] |
| CCc1nc(OCC(=O)Nc2cc(OC)ccc2OC)c2ccccc2n1 | -25% [at 2.6 µM] |
| Cc1ccc(C)c(-c2coc(-c3ccc(NC(=O)C4CCCCC4)cc3)n2)c1 | 10.4% [at 10 µM] |
| Cc1ccc(-c2nc(Cn3nnc(-c4nc(-c5ccccc5C)no4)c3C)c(C)o2)cc1 | 15.4% [at 0.16 µM] |
| Cc1nc(CCNC(=O)C2CCN(S(=O)(=O)c3ccc(Cl)s3)CC2)cs1 | -9.13% |
| O=S(=O)(c1cccs1)N1CCC2(CC1)NCCN=C2NCc1cc(F)cc(F)c1 | 10.2% [at 0.16 µM] |
| Cc1cccc(CNC2=NCCNC23CCN(S(=O)(=O)c2cccs2)CC3)c1 | 13.8% |
| Cc1ccc(CNC2=NCCNC23CCN(S(=O)(=O)c2cccs2)CC3)cc1 | 17.3% [at 10 µM] |
| O=S(=O)(c1cccs1)N1CCC2(CC1)NCCN=C2NCc1ccc(F)c(Cl)c1 | -41.7% |
| CCCC(=O)Nc1ccc(-c2nc(-c3ccccc3)co2)cc1 | 72.8% [at 10 µM] |
| Cc1nc(CCNC(=O)C2CCN(S(=O)(=O)c3ccc(Cl)cc3)CC2)cs1 | -9.1% [at 0.35 µM] |
| O=C(NCCc1csc(-c2ccccc2)n1)C1CCN(S(=O)(=O)c2ccccc2)CC1 | 11.6% [at 10 µM] |
| Cc1nc(CCNC(=O)C2CCN(S(=O)(=O)c3ccc(CC(C)C)cc3)CC2)cs1 | -7.19% [at 1.35 µM] |
| Cc1cc(C)cc(S(=O)(=O)N2CCC(C(=O)NCCc3csc(-c4ccccc4)n3)CC2)c1 | 16.8% [at 10 µM] |
| CCOc1ccc(S(=O)(=O)N2CCC(C(=O)NCCc3csc(-c4ccccc4)n3)CC2)cc1 | 21.5% [at 5 µM] |
| Cc1ccc(S(=O)(=O)N2CCC(C(=O)NCCc3csc(-c4ccccc4)n3)CC2)cc1 | 5.41% [at 5 µM] |
| O=C(NCCc1csc(-c2ccccc2)n1)C1CCN(S(=O)(=O)c2cccc(F)c2)CC1 | 8.1% [at 5 µM] |
| O=C(NCCc1csc(-c2ccccc2)n1)C1CCN(S(=O)(=O)c2cccs2)CC1 | 11.2% [at 0.16 µM] |
| COC(=O)c1sccc1S(=O)(=O)N[C@@H]1CC[C@@H](N)C1 | 17.5% |
| CCc1c(C)sc2c1CCN(Cc1nc(-c3cccc(Cl)c3)oc1C)C2c1ccccc1 (stereo not drawn) | 7.75% [at 0.68 µM] |

| Compound | max activity |
| --- | --- |
| COc1cccc(-c2nc3c(s2)CN(S(=O)(=O)c2ccc(CC(C)C)cc2)CC3)c1 | 8.23% [at 2.6 µM] |
| CCc1ccccc1Nc1nc(-c2ccc(OC)cc2)nc2ccccc12 | -9.45% [at 0.16 µM] |
| COc1ccccc1-c1nc(Cn2nnc(-c3nc(-c4ccccc4)no3)c2C)c(C)o1 | -9.24% [at 1.35 µM] |
| Cc1cccc(C2=NC3(CCN(Cc4ccccc4C)CC3)NC2=O)c1 | 12% [at 0.16 µM] |
| O=C(Cc1ccc(F)cc1)Nc1ccc(-c2nc(-c3ccccc3)co2)cc1 | 4.13% [at 5 µM] |
| COc1ccc(-c2nc(Nc3ccc(C)cc3Cl)c3ccccc3n2)cc1 | -11.8% [at 2.6 µM] |
| NC(=O)C1(N2CCCCC2)CCN(c2ncc(NC(=O)c3ccccc3F)cc2C(=O)O)CC1 | 15.7% [at 2.6 µM] |
| CCCc1ccc(S(=O)(=O)N2CCc3nc(-c4cccc(OC)c4)sc3C2)cc1 | -6.99% [at 2.6 µM] |
| COc1cc(OC)cc(C(=O)N2CCC3(CC2)Nc2ccc(C)c(C)c2-n2cccc23)c1 | -13.1% [at 0.35 µM] |
| O=C(NCCc1csc(-c2ccccc2)n1)C1CCN(C(=O)Cc2ccc(Cl)cc2)CC1 | 8.14% |
| COc1cccc(CC(=O)N2CCC(C(=O)NCCc3csc(-c4ccccc4)n3)CC2)c1 | 8.89% [at 10 µM] |
| COc1ccc(-c2nc3c([nH]2)c(=O)n(C)c(=O)n3C)cc1OC | 40.8% [at 0.35 µM] |
| Cc1ccc(CCNC(=O)CCC2Nc3c4ccccc4nc(=S)n3C2=O)cc1 (stereo not drawn) | 13.4% [at 10 µM] |
| COc1cccc(S(=O)(=O)N2CC[C@@H]3[C@H](CO)Nc4ccc(C5=CCCCC5)cc4[C@@H]32)c1 | 8.73% [at 10 µM] |
| CN(C)CC(=O)N1C[C@@H]2N[C@H](C1)C2c1ccc(C2=CCCCC2)cc1 (stereo partly drawn) | 18.8% [at 9 µM] |
| Cc1nc(CCNC(=O)[C@H]2CCCN2S(=O)(=O)c2cccs2)cs1 | 7.39% [at 0.16 µM] |
| O=C(NCCCN1CCC(N2CCCCC2)CC1)c1nnc2ccc(-c3ccccc3)nn12 | 16.2% [at 0.16 µM] |
| Cc1cccc(C(=O)N2CCC3(CC2)Nc2ccc(C)c(C)c2-n2cccc23)c1 | 11.2% [at 0.68 µM] |
| Cc1oc(-c2ccccc2)nc1Cn1nnc(-c2nc(-c3ccc4c(c3)OCO4)no2)c1C | 8.48% [at 10 µM] |
| O=S(=O)(Cc1ccccc1)N1CC2CN(Cc3cccc(Cl)c3)CC2C1 (stereo not drawn) | 9.94% |
| COc1cccc(CN2CCc3nc(SCc4nc(-c5ccccc5)oc4C)[nH]c(=O)c3C2)c1 | 24.2% [at 2.6 µM] |
| COc1ccc(-c2nc(NCC3CCN(Cc4cccc(C)c4)CC3)c3ccccc3n2)cc1 | -18.6% [at 2.6 µM] |
| COc1ccc(-c2nc(NCC3CCN(Cc4cccc(Cl)c4)CC3)c3ccccc3n2)cc1 | -31.6% [at 10 µM] |
